In PubChem BioAssay AID1159580 (chemical genetic matrix, 2015):
Where “and” joins values, the source holds several entries; their conditions need not be identical. Identical values can stand only once. In all, about 5,500 compounds went through this assay and about 2,000 (36%) were called active. Roughly 18% stayed inconclusive and do not appear here. Rule as the data show it: active = normalized growth mostly below about 0.91 (no sharp cut-off); inconclusive = no clear call, values can overlap the other calls; inactive = mostly above about 0.92. The list shows a part of the results.

Assay: chemical genetic growth profiling, strain panel (AID 1159580);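 also: tested at 20 µM; growth read once vehicle control cultures reached saturation at 30 °C; 1 = growth at the plate median or of vehicle wells; lower values mean less growth of the strain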
Conditions: growth OD

Measured: normalized growth

Cc1nc2ccccn2c(=O)c1CCN1CCC(C(=O)c2ccc(F)cc2)CC1
inactive: S. cerevisiae deletion strains, locus YJR075W, strain HOC1, active compounds read low 0.974 and 1.01 | S. cerevisiae deletion strains, locus YKL009W, strain mrt4, active compounds read low 1.01 | S. cerevisiae deletion strains, locus YKL068W, active compounds read low 1 | S. cerevisiae deletion strains, locus YKL085W, strain MDH1 (second series), active compounds read low 1.03 | S. cerevisiae deletion strains, locus YKL085W, strain MDH1, active compounds read low 1.03 | S. cerevisiae deletion strains, locus YKL160W, strain elf1, active compounds read low 0.991 | S. cerevisiae deletion strains, locus YKL190W, strain CNB1, active compounds read low 1.02 | S. cerevisiae deletion strains, locus YKR001C, strain vps1, active compounds read low 0.995 | S. cerevisiae deletion strains, locus YKR026C, strain gcn3, active compounds read low 0.98 | S. cerevisiae deletion strains, locus YKR091W, strain srl3, active compounds read low 0.994 | S. cerevisiae deletion strains, locus YLL001W, strain dnm1, active compounds read low 0.997 | S. cerevisiae deletion strains, locus YLL026W, active compounds read low 0.989 | S. cerevisiae deletion strains, locus YLL041C, strain sdh2, active compounds read low 0.991 | S. cerevisiae deletion strains, locus YLR027C, strain aat2, active compounds read low 1 | S. cerevisiae deletion strains, locus YLR039C, strain RIC1, active compounds read low 1.03 | S. cerevisiae deletion strains, locus YLR058C, strain SHM2, active compounds read low 1.02 | S. cerevisiae deletion strains, locus YLR102C, strain apc9, active compounds read low 0.993 | S. cerevisiae deletion strains, locus YLR113W, strain HOG1, active compounds read low 1.01 | S. cerevisiae deletion strains, locus YLR221C, strain rsa3, active compounds read low 1 | S. cerevisiae deletion strains, locus YLR258W, strain gsy2, active compounds read low 0.986 | S. cerevisiae deletion strains, locus YLR262C, strain YPT6 (second series), active compounds read low 0.954 | S. cerevisiae deletion strains, locus YLR262C, strain YPT6, active compounds read low 1.05 | S. cerevisiae deletion strains, locus YLR268W, strain sec22, active compounds read low 0.995 | S. cerevisiae deletion strains, locus YLR320W, strain mms22, active compounds read low 1 | S. cerevisiae deletion strains, locus YLR330W, strain CHS5, active compounds read low 1.02 | S. cerevisiae deletion strains, locus YLR342W, strain FKS1 (second series), active compounds read low 0.988 | S. cerevisiae deletion strains, locus YLR342W, strain FKS1, active compounds read low 0.988 | S. cerevisiae deletion strains, locus YLR357W, strain rsc2, active compounds read low 0.924 | S. cerevisiae deletion strains, locus YLR370C, strain arc18, active compounds read low 0.991 | S. cerevisiae deletion strains, locus YLR371W, strain rom2, active compounds read low 0.989 | S. cerevisiae deletion strains, locus YLR384C, strain iki3, active compounds read low 0.985 | S. cerevisiae deletion strains, locus YLR418C, strain cdc73, active compounds read low 1.01 | S. cerevisiae deletion strains, locus YML016C, strain PPZ1, active compounds read low 1.02 | S. cerevisiae deletion strains, locus YML032C, strain rad52, active compounds read low 0.985 | S. cerevisiae deletion strains, locus YML120C, strain ndi1, active compounds read low 1 | S. cerevisiae deletion strains, locus YML124C, strain tub3, active compounds read low 0.995 | S. cerevisiae deletion strains, locus YMR058W, strain fet3, active compounds read low 1 | S. cerevisiae deletion strains, locus YMR078C, strain ctf18, active compounds read low 0.994 | S. cerevisiae deletion strains, locus YMR125W, strain sto1, active compounds read low 0.962 | S. cerevisiae deletion strains, locus YMR129W, active compounds read low 0.998 | S. cerevisiae deletion strains, locus YMR205C, strain PFK2, active compounds read low 0.985 | S. cerevisiae deletion strains, locus YMR223W, strain ubp8, active compounds read low 0.966 | S. cerevisiae deletion strains, locus YMR231W, strain pep5, active compounds read low 0.977 | S. cerevisiae deletion strains, locus YMR307W, strain GAS1, active compounds read low 1.01 and 1 | S. cerevisiae deletion strains, locus YNL067W, strain RPL9B, active compounds read low 1.04 | S. cerevisiae deletion strains, locus YNL071W, strain lat1, active compounds read low 0.993 | S. cerevisiae deletion strains, locus YNL128W, strain TEP1, active compounds read low 1.02 and 1.01 | S. cerevisiae deletion strains, locus YNL153C, strain GIM3, active compounds read low 1.06 | S. cerevisiae deletion strains, locus YNL175C, strain NOP13, active compounds read low 1.01 | S. cerevisiae deletion strains, locus YNL183C, strain NPR1, active compounds read low 0.979 | S. cerevisiae deletion strains, locus YNL197C, strain WHI3, active compounds read low 1.03 | S. cerevisiae deletion strains, locus YNL209W, strain ssb2, active compounds read low 0.994 | S. cerevisiae deletion strains, locus YNL224C, strain SQS1, active compounds read low 1.01 | S. cerevisiae deletion strains, locus YNL233W, strain BNI4, active compounds read low 1.03 | S. cerevisiae deletion strains, locus YNL248C, strain rpa49, active compounds read low 0.979 | S. cerevisiae deletion strains, locus YNL250W, strain rad50, active compounds read low 0.999 | S. cerevisiae deletion strains, locus YNL271C, strain bni1, active compounds read low 0.977 | S. cerevisiae deletion strains, locus YNL298W, strain CLA4, active compounds read low 0.987 | S. cerevisiae deletion strains, locus YNL307C, strain MCK1, active compounds read low 0.987 | S. cerevisiae deletion strains, locus YNL322C, strain KRE1 (second series), active compounds read low 0.966 | S. cerevisiae deletion strains, locus YNL322C, strain KRE1, active compounds read low 1.02 and 1.01 | S. cerevisiae deletion strains, locus YNR049C, strain mso1, active compounds read low 0.995 | S. cerevisiae deletion strains, locus YNR052C, strain pop2, active compounds read low 0.974 | S. cerevisiae deletion strains, locus YOL006C, strain TOP1, active compounds read low 1.09 | S. cerevisiae deletion strains, locus YOL012C, strain htz1 1.02 | S. cerevisiae deletion strains, locus YOL147C, strain pex11, active compounds read low 0.997 | S. cerevisiae deletion strains, locus YOR001W, strain rrp6, active compounds read low 1.01 | S. cerevisiae deletion strains, locus YOR061W, strain CKA2, active compounds read low 1.02 | S. cerevisiae deletion strains, locus YOR069W, strain VPS5, active compounds read low 1.02 | S. cerevisiae deletion strains, locus YOR070C, strain gyp1, active compounds read low 0.988 | S. cerevisiae deletion strains, locus YOR080W, strain dia2, active compounds read low 0.981 | S. cerevisiae deletion strains, locus YOR083W, strain WHI5 (second series), active compounds read low 1.02 | S. cerevisiae deletion strains, locus YOR083W, strain WHI5, active compounds read low 0.946 | S. cerevisiae deletion strains, locus YOR106W, strain vam3, active compounds read low 0.994 | S. cerevisiae deletion strains, locus YOR136W, strain idh2, active compounds read low 0.996 | S. cerevisiae deletion strains, locus YOR144C, strain elg1, active compounds read low 0.997 | S. cerevisiae deletion strains, locus YOR184W, strain ser1, active compounds read low 0.988 | S. cerevisiae deletion strains, locus YOR231W, strain MKK1, active compounds read low 1.04 | S. cerevisiae deletion strains, locus YOR265W, strain rbl2, active compounds read low 0.989 | S. cerevisiae deletion strains, locus YOR270C, strain vph1, active compounds read low 1.01 | S. cerevisiae deletion strains, locus YOR290C, strain snf2, active compounds read low 0.989 | S. cerevisiae deletion strains, locus YOR316C, strain cot1, active compounds read low 0.999 | S. cerevisiae deletion strains, locus YPL051W, strain arl3, active compounds read low 0.987 | S. cerevisiae deletion strains, locus YPL055C, strain LGE1, active compounds read low 1.09 | S. cerevisiae deletion strains, locus YPL078C, strain atp4, active compounds read low 0.989 | S. cerevisiae deletion strains, locus YPL106C, strain sse1, active compounds read low 0.963 | S. cerevisiae deletion strains, locus YPL240C, strain hsp82, active compounds read low 0.983 | S. cerevisiae deletion strains, locus YPL241C, strain CIN2, active compounds read low 1.02 | S. cerevisiae deletion strains, locus YPL256C, strain CLN2, active compounds read low 1.05 | S. cerevisiae deletion strains, locus YPR119W, strain clb2, active compounds read low 1 | S. cerevisiae deletion strains, locus YPR141C, strain kar3, active compounds read low 1 | S. cerevisiae deletion strains, locus YPR163C, strain tif3, active compounds read low 0.992 | S. cerevisiae deletion strains, locus YPR167C, strain met16, active compounds read low 0.991 | S. cerevisiae deletion strains, strain wtn01, active compounds read low 1.02 | S. cerevisiae strains, strain wild type, active compounds read low 1.01
